# Measurements published in PubChem BioAssay AID2551 (National Center for Advancing Translational Sciences (NCATS), 2010).
# The whole screen tested about 310,000 compounds, of which about 17,000 (5.5%) were called active. Roughly 11% stayed inconclusive and do not appear here. The sample holds actives, similar compounds and a random draw of the others, so the mix is not that of the screen. The call rests on the fitted dose curve; in most records, active means well fitted inhibition curve with a large enough effect; inconclusive means small, poorly fitted or top-dose-only effect, or effect the other way; inactive means no such curve, though single readings can be large or run the other way.
# Target: Nuclear receptor ROR-gamma (Mus musculus) (UniProt P51450)
# Sequence (P51450 whole entry, looked up): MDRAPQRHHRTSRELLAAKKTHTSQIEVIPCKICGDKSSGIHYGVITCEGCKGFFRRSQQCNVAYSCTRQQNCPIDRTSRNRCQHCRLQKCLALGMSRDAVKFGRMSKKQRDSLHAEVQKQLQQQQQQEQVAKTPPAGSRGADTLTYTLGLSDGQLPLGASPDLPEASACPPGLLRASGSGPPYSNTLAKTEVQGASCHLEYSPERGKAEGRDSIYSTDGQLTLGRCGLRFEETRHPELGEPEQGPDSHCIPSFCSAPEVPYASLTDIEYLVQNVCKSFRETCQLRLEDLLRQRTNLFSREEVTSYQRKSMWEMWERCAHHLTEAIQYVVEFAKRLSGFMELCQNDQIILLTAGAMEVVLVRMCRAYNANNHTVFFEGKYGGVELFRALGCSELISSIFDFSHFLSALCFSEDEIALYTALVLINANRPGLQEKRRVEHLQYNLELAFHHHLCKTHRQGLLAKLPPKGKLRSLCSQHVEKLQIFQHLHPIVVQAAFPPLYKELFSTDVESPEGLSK
# Experiment: qHTS for inhibitors of ROR gamma transcriptional activity; further: nearly all actives have a fitted effect of over 60% in size
# Conditions: Drosophila S2 Gal4-RORgamma UAS-luciferase reporter, 20 h; series mostly up to 53.6 µM; activity change, negative = inhibition: at the top concentration
# Summary of the method: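 Stably transfected Drosophila Schneider cells are the test system, with ROR gamma fused to Gal4 and luciferase under UAS control; luminescence is read after 20 hr of 700 uM copper sulfate induction at ambient temperature.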
# On the % scale 0 is the no-effect control and ±100 the full control effect; potency means the concentration at half of the fitted maximal effect.
Structure (SMILES),"activity change, negative = inhibition",Potency
Cc1nc(Nc2ccccc2F)c2nnn(Cc3ccccc3Cl)c2n1,3.39% (inactive),
COc1ccc(NC(=O)CC2C(=O)NC3CCCCC3N2C(=O)c2ccc(F)cc2)cc1 (stereo not given),8.91% (inactive),
CN(C)c1nc(=Nc2cccc(Cl)c2)ss1,,0.398 µM (active)
Cc1ccc2sc(NNC(=O)c3ccc4c(c3)OCCO4)nc2c1C,,7.94 µM (active)
Cc1cccc(Br)c1,-4.15% (inactive),
COc1cccc(NC(=O)[C@H](Cc2c[nH]c3ccccc23)NC(=O)[C@@H]2Cc3ccccc3CN2)c1,13.9% (inactive),
Cc1cccc(OCCNC(=S)NC(=O)c2cccnc2)c1,,10 µM (active)
CN(C)/N=C/c1cc(Cl)cc([N+](=O)[O-])c1O,,11.2 µM (active)
CC1=NN(C(=O)Cc2ccc(C)cc2)C(O)(c2cccnc2)C1 (stereo not given),,8.91 µM (active)
COc1ccc(-c2nc3c(s2)CCc2onc(-c4ccc(OC)cc4)c2-3)cc1,10.8% (inactive),
OCC(CO)NC1C[C@](O)(CO)[C@@H](O)[C@H](O)[C@H]1O (stereo not given in full),4.55% [at 10 µM] (inactive),
COc1ccc(CCNC(=O)CCCCCNC(=O)N2CCn3c2nc2ccccc23)cc1OC,4.74% (inactive),
O=C(CC1C(=O)NCCN1CC(c1ccccc1)c1ccccc1)NCC1CCOCC1 (stereo not given),-0.562% (inactive),
COc1ccc(Nc2nnc(C)c3ccccc23)cc1,29.9% (inactive),
COc1ccc(N=Nc2ccc(O)c(P(=O)(c3ccccc3)c3ccccc3)c2)cc1,16% (inactive),
O=C(c1ccco1)N1CCN(C(=O)c2cc(-c3ccccc3F)no2)CC1,28.9% (inactive),
OCCCN1c2ccccc2Nc2nnc(-c3ccccc3)cc21,,10 µM (active)
COc1ccc(N2C(=O)CC(SC(C)C)C2=O)cc1 (stereo not given),4.5% (inactive),
CN(C)CCCN(C(=O)COc1ccccc1)c1nc2c(Cl)cccc2s1,-9.36% (inactive),
CCCn1c(=O)c(C(=O)Nc2cc(C)ccn2)c(O)c2ccccc21,5.16% (inactive),
Cc1ccc(Nc2nnc(SCc3ccccc3)s2)cc1,10.7% (inactive),
Cc1ccc(CNC(=O)c2c(-c3ccccc3)noc2C)cc1,-8.86% (inactive),

Structure (SMILES),"activity change, negative = inhibition",Potency
Cc1cccnc1CCNC(=O)C1CCC(=O)N(Cc2cccc(F)c2)C1 (stereo not given),0.715% (inactive),
COC(=O)c1ccc2c(C(C)(C)O)c(C(C)(C)O)[nH]c2c1,44.3% (inactive),
COc1cc(OC)c(C(=O)NC2CCCCCC2)cc1OC,3.98% (inactive),
Cc1cc(/C=C2\SC(=O)N(C)C2=O)c(C)n1-c1cccc(C(=O)O)c1,20.7% (inactive),
O=S(=O)(c1ccc(Cl)cc1)c1nc(-c2ccccc2F)oc1NCCN1CCOCC1,38.8% (inactive),
COc1ccc(/C=N/Nc2nc3ccccc3c(=O)[nH]2)cc1,,11.2 µM (active)
COc1ccc(NC(=O)CN2C(=O)COc3ccc(S(=O)(=O)N4CCOCC4)cc32)cc1,0.317% (inactive),
O=C(CN1C(=O)c2ccccc2C1=O)NCc1ccc(C(=O)O)cc1,-11.3% (inactive),
O=S(=O)(NC1CC1)c1ccc(Cl)cc1,30.8% [at 1.91 µM] (inactive),
O=c1oc2ccccc2cc1-c1cn(-c2ccccc2)c(=S)[nH]1,,1.26 µM (active)
COCCCC1CCN(C(=O)C2CCC(=O)N(C3CCCCCC3)C2)CC1 (stereo not given),1.67% (inactive),
CCNc1ncc2ncc(=O)n(Cc3cccc(OC)c3)c2n1,,12.6 µM (active)
C/C(CC(=O)Nc1ccc(N(C)C)cc1)=N\NC(=O)c1ccccc1F,-23% (inactive),
Cc1ccccc1NC(=O)Cn1cc(C(=O)C2CC2)c2ccccc21,-6.18% (inactive),
O=C(CN1CCc2cc3c(cc2C1)OCCCO3)Nc1ccccc1,-0.965% (inactive),
COC(=O)c1c(C)[nH]c(C(=O)/C=C/c2ccc(Cl)cc2)c1C,,0.282 µM (active)
Cc1cc(/C=N/Nc2ccc([N+](=O)[O-])cn2)c(C)n1-c1cccc(C(=O)O)c1,18.9% (inactive),
CC(C)C(C)NC(=O)COc1nc2ccccc2nc1N(C)C1CCCCC1 (stereo not given),27.3% (inactive),
CCCCNC(=O)N(O)C1N(/N=C/c2ccc(N(C)C)cc2)C(=S)SC1(C)C (stereo not given),-35.3% (inactive),
COc1ccc(C(=O)/C=C/Nc2ccccn2)cc1,,3.55 µM (active)
CSc1sc(C(=O)NNC(=O)c2ccc(Cl)cc2)c2c1C=CCC2,-5.15% (inactive),
CCOc1cc(/C=C2\SC(N3CCCCC3)=NC2=O)ccc1O,18.1% (inactive),

Structure (SMILES),"activity change, negative = inhibition",Potency
Cc1cc(C)n(CC(=O)Nc2ccc([N+](=O)[O-])cc2)n1,4.43% (inactive),
Cc1ccccc1CN1CCC(C(=O)Nc2ccc(Oc3cccnc3)cc2)CC1,5.98% (inactive),
CCc1ccc2[nH]c(=O)c(Cc3ccccc3)c(O)c2c1,14.8% (inactive),
CCOc1ccc(N(CC(=O)NCCc2ccc(F)cc2)S(=O)(=O)c2ccccc2)cc1,14.9% (inactive),
O=c1c([N+](=O)[O-])cc(C(F)(F)F)cn1Cc1cccc(Cl)c1,26.4% (inactive),
Cc1cc(C)cc(NC(=O)C2CCCN2S(=O)(=O)c2cccc3cccnc23)c1 (stereo not given),-19.2% (inactive),
Cc1c(Cl)cccc1NC(=S)NCc1ccc2c(c1)OCO2,,7.08 µM (active)
CC(c1ccccn1)N(C)C(=O)c1ccc2nc(Cc3cccc(Cl)c3)oc2c1 (stereo not given),1.45% (inactive),
CC(CN1CCOCC1)OC(=O)c1ccc(Cl)cc1Cl (stereo not given),-11.3% (inactive),
O=C(O)c1ccc2c(=O)n3c(nc2c1)/C(=C/c1ccc(OC(F)F)cc1OC(F)F)CC3,2.65% (inactive),
CC(Sc1nncn1C)C(=O)Nc1cc(C(F)(F)F)ccc1N1CCOCC1 (stereo not given),11.5% (inactive),
CCCCCCCCn1c2c(c(=N)c3c1CCC3)CCCC2,,0.708 µM (active)
COCn1c(COc2ccccc2)nc2ccccc21,-18.9% (inactive),
COCCCNC(=O)c1c(F)c(F)c(F)c(F)c1F,-20.7% (inactive),
O=[N+]([O-])c1c(NCCO)cc(Sc2nc3ccccc3s2)c2nonc12,,2.82 µM (active)
Cc1cccc(C)c1NC(=O)CSc1nnc(-c2ccccc2)n1Cc1ccc2c(c1)OCO2,2.3% (inactive),
COc1ccc(C(C(=O)NC2CCCCC2)N(C(=O)c2snc(C(N)=O)c2N)c2ccccc2OC)cc1 (stereo not given),44.1% (inactive),
Cn1c(Nc2cccc(Cl)c2)nc2ccccc21,-6.74% [at 1.91 µM] (inactive),
C/C(=C\C(=O)c1ccc(Br)cc1)N1CCCCC1,-18.8% (inactive),
CCc1nnc(NC(=O)CSCc2cc(=O)n3cc(C)sc3n2)s1,1.38% (inactive),
COc1ccc(OC)c(-n2c(-c3ccn[nH]3)n[nH]c2=S)c1,-4.51% (inactive),
